# Screening data (PubChem BioAssay)
# Shown are actives, neighbours in structure and some others; about 2.8% of the full set was active somewhere.
# Pol kappa inh: qHTS for Inhibitors of Polymerase Kappa; DNA polymerase kappa (Homo sapiens), Q9UBT6; purified Pol kappa, fluorescent DNA synthesis assay, 10 min; Potency, µM (top dose mostly 107 µM), actives largely listed as inhibitors; 0.53% of 400,000 active; AID 588579, 2011
#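 Activity was followed as the change in fluorescence between reads at 0 and 10 min after starting the reaction with 50 nM substrate. Beforehand, 10 nM polymerase had been preincubated with compound for 15 min at room temperature.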
# POLH inh: qHTS for Inhibitors of Polymerase Eta; DNA polymerase eta (Homo sapiens), Q9Y253; 1.2% of 390,000 active; recombinant Pol eta, fluorescent DNA replication assay; AID 588591, 2011; Potency, µM (titrated, usually from 114 µM), hits mostly inhibitors
#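 Fluorescent replication assay: 50 nM final substrate added after a 15 min room-temperature compound preincubation with 10 nM enzyme. Signal taken at 0 min and again at 10 min.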
# PI5P4K alpha inh: qHTS for Inhibitors of phosphatidylinositol 5-phosphate 4-kinase (PI5P4K). max response, %. 1.2% of 330,000 active. AID 652105, 2013. PI5P4Kalpha enzyme, ADP-Glo luminescence, 60 min; active compounds read low; active = max response of -50% or lower; inconclusive = between -30% and -50%; inactive = -30% or higher; also: value at the top dose of about 77 µM
#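 Compounds were pin-transferred onto PI5P4Kalpha and substrate in HEPES pH 7.4 buffer with EGTA, CHAPS and 5% DMSO. ATP (5 microM final) started the reaction, which ran 60 minutes at room temperature before ADP-Glo detection.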
# WRN inhibitor: qHTS for Inhibitors of WRN Helicase; Bifunctional 3'-5' exonuclease/ATP-dependent helicase WRN (Homo sapiens), Q14191; WRN helicase unwinding, fluorescent forked duplex, kinetic; Potency, µM (highest dose often 114 µM), actives largely listed as inhibitors; 0.46% of 360,000 active; AID 651768, 2012; also: nearly all actives have a fitted effect of over 55% in size
#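 Primary qHTS, 1536-well format. 20 nM WRN + compound, 15 min RT; start with 100 nM forked fluorophore/quencher duplex, 2 mM ATP (final); kinetic read ex 525/em 598 nm.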
# Pol beta inh: qHTS Assay for Inhibitors of DNA Polymerase Beta; Pol beta primer extension/strand displacement, fluorescence kinetic; Potency, µM (doses to about 114 µM), most hits filed as inhibitors; 1.3% of 340,000 active; AID 485314, 2010
#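 10 nM enzyme + cpd, 15 min RT; start with substrate 50 nM final; read 0 min and after 10 min RT. Corrected, normalized data; 4-parameter Hill curve fit.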
# POLI inh: qHTS for Inhibitors of Polymerase Iota; DNA polymerase iota (Homo sapiens), Q9UNA4; Pol iota fluorescent replication assay, 10 min; Potency, µM (top dose mostly 115 µM), most hits filed as inhibitors; 1% of 390,000 active
# Target sequence (Q9UNA4 whole entry, looked up): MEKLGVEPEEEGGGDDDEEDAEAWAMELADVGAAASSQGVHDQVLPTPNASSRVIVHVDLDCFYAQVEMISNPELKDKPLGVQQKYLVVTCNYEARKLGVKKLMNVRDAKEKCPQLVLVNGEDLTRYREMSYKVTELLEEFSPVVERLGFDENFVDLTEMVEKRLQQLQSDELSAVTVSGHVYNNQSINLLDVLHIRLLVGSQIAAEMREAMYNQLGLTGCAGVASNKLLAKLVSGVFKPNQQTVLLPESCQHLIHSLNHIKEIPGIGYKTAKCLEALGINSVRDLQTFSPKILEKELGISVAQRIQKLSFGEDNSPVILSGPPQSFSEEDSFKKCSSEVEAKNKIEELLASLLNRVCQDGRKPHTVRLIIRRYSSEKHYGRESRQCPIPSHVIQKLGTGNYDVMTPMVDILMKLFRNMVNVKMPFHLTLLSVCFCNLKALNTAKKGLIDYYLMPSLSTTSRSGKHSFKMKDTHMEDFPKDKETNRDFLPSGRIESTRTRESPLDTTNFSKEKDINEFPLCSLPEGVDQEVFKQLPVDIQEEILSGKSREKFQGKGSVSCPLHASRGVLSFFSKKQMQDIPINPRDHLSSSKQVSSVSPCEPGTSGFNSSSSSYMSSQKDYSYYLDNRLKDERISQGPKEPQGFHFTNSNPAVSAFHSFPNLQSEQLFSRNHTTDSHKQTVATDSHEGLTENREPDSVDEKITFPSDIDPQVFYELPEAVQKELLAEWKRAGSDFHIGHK
#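 Pol iota at 10 nM preincubated 15 min with compounds at room temperature; reaction started with fluorescent substrate, 50 nM final. Fluorescence read kinetically at 0 and 10 min; buffer-only wells as negative control.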
# Numbers stand for hits; 0 = inactive; ? = inconclusive; - = not tested or not shown; ! = not confirmed by another sample; [ ] = remark or other dose. Unless noted, calls follow the shape of the dose curve; as a rule, active = well fitted curve in the direction sought with a large enough effect; inconclusive = small, poorly fitted or top-dose-only effect, or another doubt; inactive = no such curve, though single readings can be large; an effect the other way counts as inactive or inconclusive.
SMILES,Pol kappa inh,POLH inh,PI5P4K alpha inh,WRN inhibitor,Pol beta inh,POLI inh
CCN1/C(=C\c2ccc3cc(C)ccc3[n+]2CC)Sc2cc(C)c(C)cc21,0,?,0,45µM,50µM,-
Cc1cccn2c(=O)c3cc(S(=O)(=O)c4ccccc4)c(=N)n(Cc4ccco4)c3nc12,0,0,0,0,8.91µM,0
CCCCN(C)CCNC(=O)C1CCN(c2nc3ccc(CC)cc3s2)CC1,0,-,-,-,0,0
O=C(NN=Cc1ccc([N+](=O)[O-])cc1)c1ccncc1,0,0,0,0,-,0
CCC(Sc1nc(N)cc(N)n1)C(=O)O (stereo unspecified),0,0,0,0,0,0
Cc1c(F)cccc1NC(=O)C1CCCN1S(=O)(=O)c1ccc(F)cc1 (stereo unspecified),0,-,-,-,0,0
CCc1cccc(NC(=O)c2cnc(SC)nc2-c2ccccc2)c1,0,0,-,-,0,0
O=c1c(Cl)c(Cl)cnn1Cc1nnc(-c2ccc(Cl)cc2)o1,0,50µM,-58,0[11.6 µM],40µM,40µM
COc1ccc(C=O)cc1COc1ccc(F)cc1F,0,?,0,0,18µM,?
O=c1[nH]c(/C=C\c2ccc(O)cc2)nc(O)c1[N+](=O)[O-],0,?,-89,0[11.6 µM],0,0
Cc1cc2[nH]c(=O)c(=O)[nH]c2cc1S(=O)(=O)N1CCN(c2cccc(C(F)(F)F)c2)CC1,0,0,0,0,?,?
O=C(NCCc1ccc(Cl)cc1)c1cc2c(s1)-c1ccccc1OC2,?,0,-,-,35µM,89µM
S=c1[nH]nc(COc2ccccc2)n1/N=C/C=C/c1ccco1,?,28.2µM,-52.2,0,20µM,?
Cc1cccc(C)c1NC(=O)CN(C)C(=O)c1ccc(N2C(=O)CCC2=O)cc1,0,0,0,0,-,0
COc1ccc(S(=O)(=O)NCCC(=O)NC2CCCCC2C)cc1[N+](=O)[O-] (stereo unspecified),0,0,0,0[11.6 µM],-,50µM
Cc1cc(C)cc(NC(=O)CSCc2nc3c(nnn3Cc3ccc(F)cc3)c(=O)[nH]2)c1,0,?,-,0,-,44.7µM
CCn1nc(C(=O)OC(C(=O)c2c[nH]c3ccccc23)c2ccccc2)c2ccccc2c1=O (stereo unspecified),0,0,-,0,?,0
CCN1/C(=C/c2ccc3cccc(C)c3[n+]2CC)Sc2ccccc21,0,0,-,?,50µM,?
N#Cc1ccc(CSc2nnc(Cc3cccs3)n2Cc2ccco2)cc1,?,22µM,?,0,14µM,18µM
COC(=O)CCCCCN1C(=O)NC(c2ccccc2)C(C(=O)OCc2ccccc2)=C1C (stereo unspecified),0,0,0,0,0,0
COc1ccc(C(C)=O)cc1COC(=O)c1ccc(N)c([N+](=O)[O-])c1,0,0,0,0,0,31.6µM
CN1C(=O)c2ccccc2Sc2ccc(NC(=O)Nc3ccccc3F)cc21,0,0,-,-,0,0
COC(=O)c1[nH]c(=O)c2ccccc2c1O,0,0,0,0,0,22µM
Cn1cc(C(=O)N2CCN(C(=O)c3ccco3)CC2)c2c3ccccc3n(C)c2c1=O,0,0,-,0,0,?
CN(C)c1ccc(/C=C2\SC(=O)N(CCc3nnc(N)s3)C2=O)cc1,0,0,?,0,?,50µM
SMILES,Pol kappa inh,POLH inh,PI5P4K alpha inh,WRN inhibitor,Pol beta inh,POLI inh
O=C(O)c1cc2cccc([N+](=O)[O-])c2[nH]1,45µM!,-,-,-,-,71µM!
Cc1ccc(-c2nc3s/c(=C\c4ccco4)c(=O)n3n2)cc1,0,89µM,-,0,28µM,25µM
O=C(O)c1ccc(NC(CSCc2ccc(F)cc2)C(=O)O)c([N+](=O)[O-])c1 (stereo unspecified),0,0,-,0,0,79µM
O=Nc1ccc(NOC(=O)c2ccccc2Br)cc1,0,0,0,0,79µM,0
N#C/C(=C(/O)CN1CCOCC1)c1nc(-c2ccccc2)cs1,0,0,-,0,0,?
Cc1ccc(/C=C2/C(=N)N3N=C(CC(=O)N4CCCC4)SC3=NC2=O)o1,0,0,0,0,0,?
Oc1ccc(N=Nc2c(O)ccc3ccccc23)cc1,0,0,-,0,0,0
CCN(C(=O)COC(=O)C1CC1C)c1c(N)n(Cc2ccccc2)c(=O)[nH]c1=O (stereo unspecified),0,0,0,0,-,0
O=C(O)c1cc(N/N=C/c2ccc(-c3ccc(F)cc3)o2)ccc1Cl,0,?,0,0,0,?
CC(C)CCNC(=O)NC(=O)COC(=O)/C=C/c1cccc([N+](=O)[O-])c1,0,0,0,0,0,0
COC(=O)C1CCN(S(=O)(=O)c2cc3c4c(c2)CCN4C(=O)CC3)CC1,0,0,0,0,-,0
N#Cc1ccc(OCC(=O)N2CCCC2=O)cc1,0,0,0,0,-,?
COc1cc2ncnc(NCc3ccc(C)o3)c2cc1OC,0,0,0,0,0,0
Cc1ccc(NC(=O)CSC2=C(C#N)C(c3ccco3)C3=C(CCCC3=O)N2)cc1 (stereo unspecified),0,0,0,0,0,?
CNC(=S)N/N=C(\C)c1ccc2c(c1)OCCO2,0,0,-76,0,0,0
O=C(CSc1nnc(CNC(=O)c2c(F)cccc2F)o1)NCc1ccco1,0,?,?,?,25.1µM,?
CCCn1c(=O)c2ccccc2n2c(SCC(=O)c3ccccc3)nnc12,0,0,-,0,0,0
Cc1ccc2occ(CC(=O)Nc3nnc(C(C)C)s3)c2c1,0,0,-,-,0,79.4µM
CC(=O)Nc1nc(-c2ccccc2)cc(-c2ccco2)c1C#N,0,0,0,0,-,0
Nc1c(N2CCOCC2)cc(Cl)c2nonc12,0,0,-,0,0,3.55µM
O=C1C(c2c(O)[nH]c3ccccc23)=Nc2ccccc21,0,0,0,0,0,0
c1cnc2c(c1)ccc1cccnc12,0,0,0,0,0,0
Cc1nc2ccccc2c(=O)n1/N=C/c1c(O)ccc2oc3c(c12)CCCC3,0,0,0,0,0,89.1µM
CCC(=O)N1CCc2cc(Br)cc(S(=O)(=O)CCC(=O)NCCc3ccc(C)cc3)c21,0,0,-,-,0,0
Cc1c(C(=O)Nc2ccc(F)cc2)cn2c(nc3ccccc32)c1C#N,0,0,0,0,0,0
CCOC(=O)c1c(N2C(=O)Nc3ccccc3N2O)n[nH]c1-c1cccc(Cl)c1,0,0,-66,0,0,0
Cc1ccc(OCC(=O)Nc2ccc(NC(=O)c3ccco3)cc2)c(C)c1,0,?,0,0,28.2µM,?
CCNc1ncc2nc(-c3cccs3)c(=O)n(Cc3ccc(F)cc3)c2n1,0,-,-,-,-,-
COc1ccc(/C=N/NC(=O)c2cccnc2)cc1COc1ccc([N+](=O)[O-])c(C)c1,0,0,0,0,0,0
O=C(NCc1ccco1)c1sc(=S)n2c1[nH]c(=O)c1ccccc12,?,22.4µM,-,?,50.1µM,?
